Data on 22 sequences can be found in the supplement of paper PMC6555819.

The assay concerns RARg:RXRa (NR concentration 270 nM, RXRa partner concentration 90 nM). The experiment in a line: PBM binding z-score (relative to random genomic background probes); higher = stronger binding; sequences stand for … in GC…GCGATTGACAGCGTAGAATGAAGG
The essentials:
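The probes on custom Agilent 4×180K protein-binding microarrays were double-stranded, with 34-nt variable regions bearing direct-repeat seeds, single-nucleotide variants, half-site ablations and random human genomic background sequences. Incubation lasted 1 h with ligand-free nuclear receptor dimers in PBS pH 7.4, 2% milk, 0.02% Triton X-100, 1 mM DTT, 0.2 mg/mL BSA and 0.4 mg/ml salmon testes DNA. Antibodies against each partner (one per run) detected bound dimers, and fluorescence scans were regression-normalized. Binding z-scores take the random background probes as reference.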
ATATGTAGGTTACATCCGGGTCATCCAGGCTATG yielded a PBM binding z-score of 3.98. Sequence TCTGCTAGGTCAACGATGGTCAGTTAATCTGCTA showed a PBM binding z-score of 4.12. In turn, CGTCCAAGGTCACGGTCAGTGAAAGAGACTCGAA gave a PBM binding z-score of 7.19. In turn, CCAGACAGGTGAGAAGGTAACTCAGCCTCGATTA had a PBM binding z-score of 0.555. As for GATACAGGGTCGGCTAGAGGCCAGAGTATGGAAA, the PBM binding z-score stood at 4.14.

The sequence CCTAGTTGTTCAGGAGGTCACACACCGGATATGA returned a PBM binding z-score of 4.48. In the case of TCGAGTAGGTCACGGGGGCATTCAGGGATGAAGA, the PBM binding z-score is 6.77. Under AGAATGAGGTTAAGTTCAGGGAAACAGAATACAT stands 3.41. Take CCTACTGGGCCAAAAAGGTCATTGATGCCGATAA: the PBM binding z-score amounted to 4.72. AATACAGGGTCACGAGGCCAGAGTAGGTACGAAT showed a PBM binding z-score of 6.44. With CCTTACGGGTAACGAGGTTATAGCACGACGAGCG, the PBM binding z-score worked out at 1.01. The sequence CCTACTGGGCCAAAAAGTTCATTGATGCCGATAA returned a PBM binding z-score of 1.48. Under AGAATGAGGTCAAGATCAGGGAAACAGAATACAT stands 6.53; under CTATGTAGGTTAGGGGGGTCATTCAGTTTGAAAG, 5.7. As for TGTCAATGTTCAAAGGTAACGTAAGTATCCACAC, the PBM binding z-score came to 0.811. The sequence CGTCCAAAGTCAAAGGTCAGTGAAGAGATGACGG yielded a PBM binding z-score of 4.93. Turning to ATATGTAGGTTAGCTGAGGTCATTCAGACTAGGC, the PBM binding z-score stood at 3.95.

As to TCTAGTTGGTCACGGAGGTCCCACACGACGGGTA, the PBM binding z-score was determined as 1.02. As for CGAACTAGGTCGAGGACAGTGAATCTCCGCACGC, the PBM binding z-score was 0.749.

As to CAAACTAGGTCACCGAAAGGTCAAAGTCCGCATG, the PBM binding z-score amounted to 8.9. Sequence CCTGCTAGGTCATGGTCAGCGAATCTACAGTATG had a PBM binding z-score of 4.05. CGTCCAAGGTCAAGGTCAATGAAAGAGACTCGAA showed a PBM binding z-score of 7.
